Holding throughout (conditions): mRNA level, 48 h; actives raise or lower the signal
Read-out in assay [1]: Protein phosphatase 2A (PPP2R4), PTPA (gene 5524)
In words: LTEA_HepaRG_PPP2R4: Life Technologies and Expression Analysis (LTEA) Assay for Protein phosphatase 2A (PPP2R4) using HepaRG (AID 2283522). The essentials:
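Using HepaRG cultures maintained in 0.5% DMSO, chemicals are tested 48 h at up to 100 uM in duplicate. Induction or suppression of PPP2R4 mRNA, measured by qRT-PCR, is fitted bidirectionally against the vehicle baseline.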

Read-out in assay [2]: Phosphatase and tensin (PTEN), PTEN (gene 5728)
Nature of the assay: LTEA_HepaRG_PTEN: Life Technologies and Expression Analysis (LTEA) Assay for Phosphatase and tensin (PTEN) using HepaRG (AID 2283523). Summed up:
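Read-out: TaqMan qRT-PCR of PTEN transcript, normalized to three housekeeping genes, fitted in both directions against 0.5% DMSO. Differentiated human HepaRG cultures received chemicals for 48 h, eight-point half-log series topping at 100 uM.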

Read-out in assay [3]: solute carrier (SLC22A1), SLC22A1 (gene 6580)
Nature of the assay: LTEA_HepaRG_SLC22A1: Life Technologies and Expression Analysis (LTEA) Assay for solute carrier (SLC22A1) using HepaRG (AID 2283524).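 On AC50: differentiated human HepaRG liver cells in serum-free induction medium.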 Summed up: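 Transcript level of SLC22A1 quantified by qRT-PCR (normalized to three housekeeping genes) after 48 h chemical exposure of HepaRG cells, eight concentrations up to 100 µM, half-log steps, 0.5% DMSO vehicle. Gain or loss relative to DMSO fitted bidirectionally.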

Read-out in assay [4]: Pyruvate Dehydrogenase Kinase 4 (PDK4), PDK4 (gene 5166)
Nature of the assay: LTEA_HepaRG_PDK4: Life Technologies and Expression Analysis (LTEA) Assay for Pyruvate Dehydrogenase Kinase 4 (PDK4) using HepaRG (AID 2283525). Summed up: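 Readout is qRT-PCR of PDK4 transcript, normalized to three housekeeping genes, with bidirectional fitting against 0.5% DMSO vehicle. Differentiated HepaRG cells were treated 48 h in serum-free induction medium, duplicate wells, eight-point half-log series topping at 100 uM.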

Read-out in assay [5]: NAD(P)H dehydrogenase [quinone] 1 (NQO1), NQO1 (gene 1728)
Nature of the assay: LTEA_HepaRG_NQO1: Life Technologies and Expression Analysis (LTEA) Assay for NAD(P)H dehydrogenase [quinone] 1 (NQO1) using HepaRG (AID 2283526). Summed up: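 In this assay, gene expression is read by qRT-PCR after 48 h exposure of HepaRG cells to eight concentrations (max 100 uM, half-log) in 0.5% DMSO. Each chemical runs in duplicate, and activity is scored relative to vehicle.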

Read-out in assay [6]: Nuclear factor erythroid 2-related factor 2 (Homo sapiens) (UniProt Q16236)
In words: LTEA_HepaRG_NFE2L2: Life Technologies and Expression Analysis (LTEA) Assay for Nuclear factor erythroid 2-related factor 2 (NFE2L2) Transcription Factor using HepaRG (AID 2283527). The essentials:
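NFE2L2 transcript level was read by qRT-PCR (housekeeping ACTB/GAPDH/POLR2A normalisation) after 48 h chemical treatment of HepaRG in serum-free induction medium. Duplicate 8-point half-log curves, top 100 uM, 0.5% DMSO vehicle; up- or down-regulation fitted against vehicle.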

Read-out in assay [7]: Signal transducer and activator of transcription 3 (Homo sapiens) (UniProt P40763)
Nature of the assay: LTEA_HepaRG_STAT3: Life Technologies and Expression Analysis (LTEA) Assay for Signal transducer and activator of transcription (STAT3) using HepaRG (AID 2283529). The essentials: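 STAT3 transcript quantified by qRT-PCR against three housekeeping genes (ACTB, GAPDH, POLR2A), fitted both directions relative to DMSO. HepaRG cultures exposed 48 h to eight half-log concentrations, top 100 uM, 0.5% DMSO, serum-free induction medium.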

Read-out in assay [8]: solute carrier (SLCO1B1), SLCO1B1 (gene 10599)
In words: LTEA_HepaRG_SLCO1B1: Life Technologies and Expression Analysis (LTEA) Assay for solute carrier (SLCO1B1) using HepaRG (AID 2283530). The essentials:
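SLCO1B1 transcript levels were quantified by TaqMan qRT-PCR using three housekeeping genes for normalization. This followed 48 h chemical exposure (100 uM top, half-log, 8 points, 0.5% DMSO) of HepaRG liver cells, with gain or loss fitted relative to DMSO.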

Read-out in assay [9]: sulfotransferase 2A1 (SULT2A1), SULT2A1 (gene 6822)
In words: LTEA_HepaRG_SULT2A1: Life Technologies and Expression Analysis (LTEA) Assay for sulfotransferase 2A1 (SULT2A1) using HepaRG (AID 2283531). Summed up: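 Expression change of SULT2A1, by qRT-PCR with three housekeeping-gene normalization, was scored bidirectionally versus DMSO. Cells: differentiated HepaRG, dosed in duplicate for 48 h across 8 points, highest 100 µM, half-log dilution, 0.5% DMSO.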

Read-out in assay [10]: Transforming Growth Factor (TGFB1), TGFB1 (gene 7040)
Nature of the assay: LTEA_HepaRG_TGFB1: Life Technologies and Expression Analysis (LTEA) Assay for Transforming Growth Factor (TGFB1) Transporter using HepaRG (AID 2283533). The essentials: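 TGFB1 transcript measured by qRT-PCR with normalisation to three housekeeping genes (ACTB, GAPDH, POLR2A); human HepaRG line treated in duplicate for 48 hr with an 8-point series topping at 100 uM, 0.5% DMSO vehicle, bidirectionally fitted.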

Read-out in assay [11]: TIMP1, TIMP1 (gene 7076)
Nature of the assay: LTEA_HepaRG_TIMP1: Life Technologies and Expression Analysis (LTEA) Assay for TIMP1 using HepaRG (AID 2283534). Summed up:
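Bidirectional change in TIMP1 transcript versus 0.5% DMSO, measured by TaqMan qRT-PCR with three housekeeping genes for normalization. HepaRG human liver cells dosed 48 h in duplicate, top concentration 100 uM with half-log dilutions.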

Read-out in assay [12]: Tumor necrosis factor receptor 1 (TNFRSF1A), TNFRSF1A (gene 7132)
Nature of the assay: LTEA_HepaRG_TNFRSF1A: Life Technologies and Expression Analysis (LTEA) Assay for Tumor necrosis factor receptor 1 (TNFRSF1A) using HepaRG (AID 2283535). The essentials:
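mRNA measured by qRT-PCR (TaqMan, Fluidigm arrays) against ACTB/GAPDH/POLR2A housekeepers after 48 h chemical exposure of HepaRG cells. Top concentration 100 uM, half-log 8-point series, duplicates; vehicle 0.5% DMSO, both fit directions.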

Read-out in assay [13]: Thyroid Hormone Responsive (THRSP), THRSP (gene 7069)
In words: LTEA_HepaRG_THRSP: Life Technologies and Expression Analysis (LTEA) Assay for Thyroid Hormone Responsive (THRSP) using HepaRG (AID 2283536). Summed up:
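THRSP transcript quantified by Fluidigm qRT-PCR against three housekeeping genes after 48 h chemical exposure of HepaRG cells in serum-free induction medium; eight-point half-log series, top 100 uM, 0.5% DMSO vehicle, duplicate wells.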

Read-out in assay [14]: UDP glucuronosyltransferase (UGT1A1), UGT1A1 (gene 54658)
In words: LTEA_HepaRG_UGT1A1: Life Technologies and Expression Analysis (LTEA) Assay for UDP glucuronosyltransferase (UGT1A1) using HepaRG (AID 2283538). Summed up:
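mRNA induction or loss of UGT1A1, by TaqMan qRT-PCR, in duplicate HepaRG wells after 48 h exposure to half-log dilutions topping at 100 uM; DMSO (0.5%) served as baseline.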

Read-out in assay [15]: UDP glucuronosyltransferase (UGT1A6), UGT1A6 (gene 54578)
In words: LTEA_HepaRG_UGT1A6: Life Technologies and Expression Analysis (LTEA) Assay for UDP glucuronosyltransferase (UGT1A6) using HepaRG (AID 2283539). Summed up: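 Expression was quantified by TaqMan qRT-PCR on Fluidigm arrays with ACTB/GAPDH/POLR2A normalization and bidirectional fitting against 0.5% DMSO. HepaRG cells (~100,000/well) were treated in duplicate for 48 h at eight half-log concentrations up to 100 uM in serum-free induction medium.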

Read-out in assay [16]: X-box binding protein 1 (XBP1), XBP1 (gene 7494)
In words: LTEA_HepaRG_XBP1: Life Technologies and Expression Analysis (LTEA) Assay for X-box binding protein 1 (XBP1) using HepaRG (AID 2283540). The essentials: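 XBP1 transcript by qRT-PCR (housekeeping-normalized: ACTB, GAPDH, POLR2A) after 48 h chemical treatment of HepaRG cells, 8-point half-log series topping at 100 uM, vehicle 0.5% DMSO. Gain and loss of signal fitted relative to DMSO.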

Read-out in assay [17]: succinate dehydrogenase complex iron sulfur subunit B (SDHB), SDHB (gene 6390)
Nature of the assay: LTEA_HepaRG_SDHB: Life Technologies and Expression Analysis (LTEA) Assay for succinate dehydrogenase complex iron sulfur subunit B (SDHB) using HepaRG (AID 2283528). Summed up:
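HepaRG cells (~100,000/well, plated 48 h) exposed in duplicate for 48 h in serum-free induction medium to 8-point half-log series from 100 uM in 0.5% DMSO; mRNA by qRT-PCR normalised to ACTB, GAPDH, POLR2A; bidirectional fit versus DMSO.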

Read-out in assay [18]: Transforming Growth Factor (TGFA), TGFA (gene 7039)
In words: LTEA_HepaRG_TGFA: Life Technologies and Expression Analysis (LTEA) Assay for Transforming Growth Factor (TGFA) using HepaRG (AID 2283532). The essentials: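 TGFA transcript quantified by qRT-PCR (Fluidigm arrays) against three housekeeping genes, after 48 hours chemical treatment of HepaRG cells. Top concentration 100 uM with half-log dilutions, 8 points, duplicates, 0.5% DMSO.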

Read-out in assay [19]: Cellular tumor antigen p53 (Homo sapiens) (UniProt P04637)
In words: LTEA_HepaRG_TP53: Life Technologies and Expression Analysis (LTEA) Assay for Tumor Protein P53 (TP53) using HepaRG (AID 2283537). The essentials:
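Differentiated HepaRG cells in serum-free induction medium exposed 48 h in duplicate to 8 half-log concentrations, top 100 uM, 0.5% DMSO. TP53 mRNA by TaqMan qRT-PCR (Fluidigm), normalized to ACTB, GAPDH, POLR2A; fitted bidirectionally versus DMSO.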

Calls of active or inactive are those of the source. How the source made its calls: active means hit-call score of the fitted dose curve at least 0.9, where 1 is the maximum; inactive means score below 0.9.

Chain of Nuclear factor erythroid 2-related factor 2 (Homo sapiens) (Q16236 whole entry, looked up): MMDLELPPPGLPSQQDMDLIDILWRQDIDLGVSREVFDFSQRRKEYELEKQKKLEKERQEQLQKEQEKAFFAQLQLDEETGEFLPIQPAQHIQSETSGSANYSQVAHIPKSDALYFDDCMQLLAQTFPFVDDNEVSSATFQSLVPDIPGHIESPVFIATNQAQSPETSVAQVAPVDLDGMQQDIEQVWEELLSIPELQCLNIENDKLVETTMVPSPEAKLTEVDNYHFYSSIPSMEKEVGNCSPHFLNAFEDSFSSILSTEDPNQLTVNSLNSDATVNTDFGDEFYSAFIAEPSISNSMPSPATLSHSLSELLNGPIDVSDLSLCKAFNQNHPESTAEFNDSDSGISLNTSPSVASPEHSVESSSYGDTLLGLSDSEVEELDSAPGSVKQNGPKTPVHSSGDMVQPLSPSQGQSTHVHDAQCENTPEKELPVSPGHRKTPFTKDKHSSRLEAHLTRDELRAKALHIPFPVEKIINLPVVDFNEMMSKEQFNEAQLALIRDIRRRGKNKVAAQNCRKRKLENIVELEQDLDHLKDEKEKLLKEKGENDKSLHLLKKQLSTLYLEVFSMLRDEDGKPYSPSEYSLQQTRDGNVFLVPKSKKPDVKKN
Chain of Signal transducer and activator of transcription 3 (Homo sapiens) (P40763 whole entry, looked up): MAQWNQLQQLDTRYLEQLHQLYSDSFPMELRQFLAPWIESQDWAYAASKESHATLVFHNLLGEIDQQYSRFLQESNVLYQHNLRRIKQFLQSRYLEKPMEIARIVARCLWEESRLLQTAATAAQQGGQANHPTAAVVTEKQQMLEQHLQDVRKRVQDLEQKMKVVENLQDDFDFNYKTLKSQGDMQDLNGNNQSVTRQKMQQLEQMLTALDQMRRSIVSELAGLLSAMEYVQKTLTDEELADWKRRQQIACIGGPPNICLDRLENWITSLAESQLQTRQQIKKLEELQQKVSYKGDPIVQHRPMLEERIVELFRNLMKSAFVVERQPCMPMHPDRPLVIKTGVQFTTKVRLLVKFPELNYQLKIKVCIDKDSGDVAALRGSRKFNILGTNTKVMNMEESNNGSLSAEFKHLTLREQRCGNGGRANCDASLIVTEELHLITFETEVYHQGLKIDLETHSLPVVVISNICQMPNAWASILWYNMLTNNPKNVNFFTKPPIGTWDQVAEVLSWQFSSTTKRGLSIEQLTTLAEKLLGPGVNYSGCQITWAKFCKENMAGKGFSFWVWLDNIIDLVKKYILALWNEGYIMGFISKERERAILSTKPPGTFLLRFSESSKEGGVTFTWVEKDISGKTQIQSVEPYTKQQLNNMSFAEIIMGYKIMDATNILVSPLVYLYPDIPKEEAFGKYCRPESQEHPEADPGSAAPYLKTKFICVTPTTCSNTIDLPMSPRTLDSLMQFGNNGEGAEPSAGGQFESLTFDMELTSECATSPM
Chain of Cellular tumor antigen p53 (Homo sapiens) (P04637 whole entry, looked up): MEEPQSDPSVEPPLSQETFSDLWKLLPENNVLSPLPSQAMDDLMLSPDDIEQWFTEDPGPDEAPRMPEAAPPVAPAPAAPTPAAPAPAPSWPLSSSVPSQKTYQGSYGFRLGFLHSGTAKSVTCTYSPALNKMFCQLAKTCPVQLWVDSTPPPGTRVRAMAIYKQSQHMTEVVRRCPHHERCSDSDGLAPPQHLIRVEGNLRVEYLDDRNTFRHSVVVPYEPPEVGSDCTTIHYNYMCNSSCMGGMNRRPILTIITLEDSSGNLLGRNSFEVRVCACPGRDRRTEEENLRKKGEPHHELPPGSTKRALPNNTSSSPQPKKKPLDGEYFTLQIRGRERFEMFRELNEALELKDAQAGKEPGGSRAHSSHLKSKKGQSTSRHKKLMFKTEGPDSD

As to `OCC(CO)(CO)CO`, the molecule was classed as inactive in assay [1], in [2], in assay [3], in assay [4], in assay [5] and in [6]. The result in [7], in assay [8], in assay [9], in assay [10], in assay [11] and in assay [12] was inactive. The call in assay [13], in assay [14], in assay [15] and in [16] was inactive.
Consider `CCOC(N)=O`, for which the call in [1], in assay [2], in assay [3], in assay [4], in assay [5] and in assay [6] was inactive. Moreover, the molecule was classed as inactive in [17], in assay [7], in [8], in assay [9], in [18] and in assay [10]. The molecule was called inactive in [11], in assay [12], in [19], in [14], in assay [15] and in assay [16].
For `C[C@]12C=CC(=O)C=C1CC[C@H]1[C@@H]3C[C@@H](O)[C@](O)(C(=O)CO)[C@@]3(C)C[C@H](O)[C@@]12F`, the result in assay [1], in assay [2], in assay [3], in assay [4], in [5] and in [6] was inactive. Further, the molecule was called inactive in assay [17], in assay [7], in [8], in assay [9], in assay [10] and in assay [11]. For the same molecule, the molecule was classed as inactive in assay [12], in assay [19], in [14], in [15] and in assay [16].
One may read the AC50 as the concentration giving half of the maximal activity seen. `CC(C)C(=O)Nc1ccc([N+](=O)[O-])c(C(F)(F)F)c1`: the molecule was classed as inactive in assay [1], in assay [2], in assay [17], in assay [7], in assay [10] and in [12]. The AC50 was 45.4 µM (active) in assay [3]; 9.61 µM (active) in assay [4]; 50 µM (active) in assay [5]; 50 µM (active) in [6]; 63.6 µM (active) in [8]; 79.6 µM (active) in assay [9]. In addition, the AC50 is 82.3 µM (active) in [18]; 28.7 µM (active) in assay [11]; 10.9 µM (active) in assay [13]; 90.1 µM (active) in assay [14]; 74.7 µM (active) in [15]; 12.2 µM (active) in [16].
